# Assay results from PubChem BioAssay (NCATS).
# Records with an inconclusive call do not appear. The source made the active and inactive calls. The call rests on the fitted dose curve; in most records, active means well fitted inhibition curve with a large enough effect; inconclusive means small, poorly fitted or top-dose-only effect; inactive means flat fitted curve, though single readings scatter.
# Tested on: HACAT
# Assay: qHTS assay to identify novel small-molecules to repurpose for Merkel cell carcinoma treatment (AID 1296009); further: nearly all actives have a fitted effect of over 60% in size
# Conditions: MCC and control cell lines, CellTiter-Glo viability, 72 h; at 44.8 µM (top of the series) unless noted
# In short: (§1)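 Cells were incubated with compound for 72 hr at 37 degree celsius before CellTiter-Glo addition. Luminescence was normalized with no-cell wells as full cytotoxicity and DMSO as baseline.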
# On the % scale 0 is the no-effect control and ±100 the full control effect; potency means the concentration at half of the fitted maximal effect.
row,Compound,outcome
1,Cc1nc2c([nH]1)c(=O)n(C)c(=O)n2Cc1ccco1,inactive
2,CCN(Cc1ccncc1)C(=O)C(CO)c1ccccc1 (stereo not drawn),inactive
3,O=C1CC2(CCCC2)CC(=O)N1CCCCN1CCN(c2ncccn2)CC1,inactive
4,CN(C)C/C=C(/c1ccc(Br)cc1)c1cccnc1,inactive
5,CCCCCN(CCCCC)C(=O)C(CCC(=O)O)NC(=O)c1ccc(Cl)c(Cl)c1 (stereo not drawn),inactive
6,CC(C)NNC(=O)c1ccncc1,inactive
7,NC(=O)c1ncn([C@@H]2O[C@H](CO)[C@@H](O)[C@H]2O)c1O,inactive

# Tested on: HEK293T
# Assay: as above
# Conditions: MCC and control cell lines, CellTiter-Glo viability, 72 h; at 44.8 µM (top of the series) unless noted
# In short: as §1
row,Compound,outcome
1,O=C(O)CP(=O)(O)O,inactive
2,O=C(O)CN(CCN(CC(=O)O)CC(=O)O)CCN(CC(=O)O)CC(=O)O,inactive [at 17.4 µM]
3,CC(=O)Oc1cc(C(C)C)c(OCCN(C)C)cc1C,inactive
4,C[N+](C)(C)CCOC(N)=O,inactive

# Tested on: MCC-13
# Assay: as above
# Conditions: MCC and control cell lines, CellTiter-Glo viability, 72 h; series mostly up to 46 µM; activity change, negative = cytotoxicity: at the top concentration
# In short: as §1
Compound,"activity change, negative = cytotoxicity",Potency
Cc1ccc(=O)n(-c2ccccc2)c1,10.8% (inactive),
Cc1nc2c([nH]1)c(=O)n(C)c(=O)n2Cc1ccco1,-14.9% (inactive),
CC(=O)Nc1nnc(S(N)(=O)=O)s1,11.1% (inactive),
CCN(CC)CCNC(=O)c1cc(S(C)(=O)=O)ccc1OC,2.49% (inactive),
NC(=O)N1c2ccccc2C=Cc2ccccc21,8.77% (inactive),
O=C(O)CCCCCCCC(=O)O,-0.774% (inactive),
NC(=O)c1cn(Cc2c(F)cccc2F)nn1,18.6% (inactive),
COC(=O)[C@@H](N)Cc1ccc(O)c(O)c1,-6.8% (inactive),
O=C(O)CN(CCOCCOCCN(CC(=O)O)CC(=O)O)CC(=O)O,-0.433% [at 0.597 µM] (inactive),
CC1=C(C)C(=O)C(CCCCC#CCCCC#CCO)=C(C)C1=O,-13.7% (inactive),
CCCCNc1ccc(C(=O)OCCN(C)C)cc1,6.02% (inactive),
O=C(O)CP(=O)(O)O,5.63% (inactive),
CN1C[C@H](C(=O)N[C@]2(C)O[C@@]3(O)[C@@H]4CCCN4C(=O)[C@H](Cc4ccccc4)N3C2=O)C[C@@H]2c3cccc4[nH]cc(c34)C[C@H]21,-3.35% (inactive),
CCN(Cc1ccncc1)C(=O)C(CO)c1ccccc1 (stereo not drawn),-5.71% (inactive),
CCOC(=O)c1cnc2c(cnn2CC)c1NN=C(C)C,-2.79% (inactive),
CC(C)[N+](C)(CCOC(=O)C1c2ccccc2Oc2ccccc21)C(C)C,-5.84% (inactive),
Cc1ccc(/C(=C\CN2CCCC2)c2ccccn2)cc1,3.44% (inactive),

Compound,"activity change, negative = cytotoxicity",Potency
O=C1CC2(CCCC2)CC(=O)N1CCCCN1CCN(c2ncccn2)CC1,-16.9% (inactive),
CCN(CC)CC(=O)Nc1c(C)cccc1C,-7.21% (inactive),
CC(=O)[C@]1(O)Cc2c(O)c3c(c(O)c2[C@@H](O[C@H]2C[C@H](N)[C@H](O)[C@H](C)O2)C1)C(=O)c1ccccc1C3=O,,3.76 µM (active)
CN(C)C/C=C(/c1ccc(Br)cc1)c1cccnc1,0.912% (inactive),
CCn1cc(C(=O)O)c(=O)c2cc3c(cc21)OCO3,-2.05% [at 16.1 µM] (inactive),
CCCCCN(CCCCC)C(=O)C(CCC(=O)O)NC(=O)c1ccc(Cl)c(Cl)c1 (stereo not drawn),-5.24% (inactive),
NC(N)=NC(=O)Cc1c(Cl)cccc1Cl,-2.9% (inactive),
CCN(CC)CCNC(=O)c1ccc(NC(C)=O)cc1,-18.1% (inactive),
O=C(O)CN(CCN(CC(=O)O)CC(=O)O)CCN(CC(=O)O)CC(=O)O,17.5% [at 16.1 µM] (inactive),
COc1cc(C(=O)OCCCN2CCCN(CCCOC(=O)c3cc(OC)c(OC)c(OC)c3)CC2)cc(OC)c1OC,-1.64% (inactive),
C[C@@H](O)[C@H]1C(=O)N2C(C(=O)O)=C(SCCN=CN)C[C@H]12,11.8% (inactive),
CC(C)NNC(=O)c1ccncc1,10.8% (inactive),
CC(=O)Oc1cc(C(C)C)c(OCCN(C)C)cc1C,14.6% (inactive),
C[N+](C)(C)CCOC(N)=O,-0.5% (inactive),
CC(C)(C)NCC(O)c1cc(O)cc(O)c1 (stereo not drawn),-3.56% (inactive),
NC(=O)c1ncn([C@@H]2O[C@H](CO)[C@@H](O)[C@H]2O)c1O,8.09% (inactive),

# Tested on: MCC-26
# Assay: as above
# Conditions: MCC and control cell lines, CellTiter-Glo viability, 72 h; series mostly up to 46 µM; activity change, negative = cytotoxicity: at the top concentration
# In short: as §1
Compound,"activity change, negative = cytotoxicity",Potency
Cc1ccc(=O)n(-c2ccccc2)c1,5.31% (inactive),
Cc1nc2c([nH]1)c(=O)n(C)c(=O)n2Cc1ccco1,-5.47% (inactive),
CC(=O)Nc1nnc(S(N)(=O)=O)s1,15.3% (inactive),
CCN(CC)CCNC(=O)c1cc(S(C)(=O)=O)ccc1OC,14.7% (inactive),
NC(=O)N1c2ccccc2C=Cc2ccccc21,4.78% (inactive),
O=C(O)CCCCCCCC(=O)O,5.98% (inactive),
NC(=O)c1cn(Cc2c(F)cccc2F)nn1,12.1% (inactive),
COC(=O)[C@@H](N)Cc1ccc(O)c(O)c1,-4.43% (inactive),
O=C(O)CN(CCOCCOCCN(CC(=O)O)CC(=O)O)CC(=O)O,19.1% [at 0.597 µM] (inactive),
CC1=C(C)C(=O)C(CCCCC#CCCCC#CCO)=C(C)C1=O,-2.66% (inactive),
CCCCNc1ccc(C(=O)OCCN(C)C)cc1,12% (inactive),
O=C(O)CP(=O)(O)O,3.15% (inactive),
CN1C[C@H](C(=O)N[C@]2(C)O[C@@]3(O)[C@@H]4CCCN4C(=O)[C@H](Cc4ccccc4)N3C2=O)C[C@@H]2c3cccc4[nH]cc(c34)C[C@H]21,-1.14% (inactive),
CCN(Cc1ccncc1)C(=O)C(CO)c1ccccc1 (stereo not drawn),-15.4% (inactive),
CCOC(=O)c1cnc2c(cnn2CC)c1NN=C(C)C,9.84% (inactive),
CC(C)[N+](C)(CCOC(=O)C1c2ccccc2Oc2ccccc21)C(C)C,-0.579% (inactive),
Cc1ccc(/C(=C\CN2CCCC2)c2ccccn2)cc1,-2.63% (inactive),

Compound,"activity change, negative = cytotoxicity",Potency
O=C1CC2(CCCC2)CC(=O)N1CCCCN1CCN(c2ncccn2)CC1,-8.07% (inactive),
CCN(CC)CC(=O)Nc1c(C)cccc1C,-12.1% (inactive),
CC(=O)[C@]1(O)Cc2c(O)c3c(c(O)c2[C@@H](O[C@H]2C[C@H](N)[C@H](O)[C@H](C)O2)C1)C(=O)c1ccccc1C3=O,,1.33 µM (active)
C[n+]1cc2c3c(ccc2c2ccc4cc5c(cc4c21)OCO5)OCO3,,3.66 µM (active)
CN(C)C/C=C(/c1ccc(Br)cc1)c1cccnc1,2.63% (inactive),
CCn1cc(C(=O)O)c(=O)c2cc3c(cc21)OCO3,-6% [at 16.1 µM] (inactive),
CCCCCN(CCCCC)C(=O)C(CCC(=O)O)NC(=O)c1ccc(Cl)c(Cl)c1 (stereo not drawn),3.71% (inactive),
NC(N)=NC(=O)Cc1c(Cl)cccc1Cl,-14.3% (inactive),
CCN(CC)CCNC(=O)c1ccc(NC(C)=O)cc1,-15.4% (inactive),
O=C(O)CN(CCN(CC(=O)O)CC(=O)O)CCN(CC(=O)O)CC(=O)O,8.71% [at 16.1 µM] (inactive),
COc1cc(C(=O)OCCCN2CCCN(CCCOC(=O)c3cc(OC)c(OC)c(OC)c3)CC2)cc(OC)c1OC,-2.41% (inactive),
C[C@@H](O)[C@H]1C(=O)N2C(C(=O)O)=C(SCCN=CN)C[C@H]12,-3.19% (inactive),
CC(C)NNC(=O)c1ccncc1,2.19% (inactive),
CC(=O)Oc1cc(C(C)C)c(OCCN(C)C)cc1C,11.4% (inactive),
C[N+](C)(C)CCOC(N)=O,7.68% (inactive),
CC(C)(C)NCC(O)c1cc(O)cc(O)c1 (stereo not drawn),-10.1% (inactive),
NC(=O)c1ncn([C@@H]2O[C@H](CO)[C@@H](O)[C@H]2O)c1O,0.904% (inactive),
